Hits are enriched below; roughly 3.2% of the tested compounds scored in any of these assays.
VACV mCherry inh: vaccinia inhibition (mCherry reporter); Vaccinia virus mCherry reporter infection, fluorescence; 0.63% of 310,000 active; Potency, µM (top dose mostly 36.5 µM), hits mostly inhibitors; calls by dose curve; tested in A549 cells; also: nearly all actives have a fitted effect of over 35% in size
Lassa entry inh: inhibitors of Lassa virus binding or cell entry; Potency, µM (top dose mostly 37.9 µM), actives largely listed as inhibitors; 1.2% of 300,000 active; Lassa virus pseudotype entry inhibition, cell reporter; calls by dose curve; tested in HEK293 cells; also: nearly all actives have a fitted effect of over 50% in size
Marburg entry inh: Marburg virus entry inhibition; Marburg virus pseudotyped entry inhibition, cell reporter; Potency, µM (doses to about 37.8 µM), hits mostly inhibitors; 1.8% of 300,000 active; AID 540276; calls by dose curve; tested in HEK293 cells
FMDV inh: blocks foot and mouth disease virus; Potency, µM (doses to about 57.9 µM), actives largely listed as inhibitors; 1.2% of 410,000 active; AID 1159524; FMDV antiviral cell-based qHTS; calls by dose curve; tested in HEK293T cells; also: read-out not given here; nearly all actives have a fitted effect of over 45% in size
Vaccinia Venus: inhibitors of vaccinia virus (Venus reporter). Vaccinia virus Venus reporter expression, fluorescence. Potency, µM (top dose mostly 36.5 µM), actives largely listed as inhibitors. 0.46% of 330,000 active. AID 720580; calls by dose curve; tested in A549 cells; also: nearly all actives have a fitted effect of over 30% in size
Numbers stand for hits; – = inactive; ? = inconclusive; · = no result shown; ! = a repeat was not active.

SMILES | VACV mCherry inh | Lassa entry inh | Marburg entry inh | FMDV inh | Vaccinia Venus
Cn1c(SCCOc2ccccc2F)nc2ccccc2c1=O | – | – | 3.5µM | 40µM | –
CC(C)(CNC(=O)c1cnn(-c2nccc(-c3cc4ccccc4o3)n2)c1C1CC1)N1CCOCC1 | – | · | · | – | –
O=C(c1cc(-c2ccncc2)nc2ccccc12)N1CCN(c2ccc(N3CCOCC3)nn2)CC1 | – | – | 15µM | – | –
CCN(CC)c1ccc(-c2nnc(SCC(=O)N(CCOC)c3c(N)n(CC(C)C)c(=O)[nH]c3=O)o2)cc1 | 8.9µM | – | ? | – | ?
COc1ccc(N2CCN(C(=O)c3cc(-c4cccs4)nc4ccccc34)CC2)cc1 | – | · | 11µM | – | –
Cc1ccc(-n2[nH]c(C)c(C=Nc3ccc4[nH]c(=O)[nH]c4c3)c2=O)cc1 | ? | ? | ? | 31.6µM | ?
COc1ccccc1-c1noc(-c2ccccc2C(=O)Nc2ccccc2)n1 | · | – | – | – | –
O=C(CCl)N1c2ccccc2Sc2ccc3ccccc3c21 | ? | · | · | 31.6µM | 10µM
CCOC(=O)N/N=C1\C[C@@H](O)[C@@H](O)[C@@H]2[C@@H]3C(=O)N(Cc4ccc5c(c4)OCO5)C(=O)[C@@H]3CC[C@@H]12 | · | · | – | · | ·
CC1CCCN(CCOCCOc2ccc(Br)cc2Cl)C1 (stereo not given) | – | ? | 15.8µM | ? | –
Cc1[nH]c(=O)c(C(=O)/C=C/c2ccccc2F)c2c1CCCC2 | · | 10µM | 12µM | 14µM | ·
Cn1c(N)c(C(=O)CSc2nn(-c3ccc(F)cc3)c(=S)s2)c(=O)n(C)c1=O | · | · | · | 15.8µM | ·
CN(C(=O)c1ccco1)c1nc(CC(=O)Nc2ccccc2)cs1 | · | – | 18µM | – | –
Cc1cccc(CNC(=O)c2cnn(-c3nccc(-c4cc(C)sc4C)n3)c2C)n1 | – | · | · | – | –
CCCCN(CC)CCNC(=O)c1cc2c(=O)n(CC)c3ccccc3c2s1 | – | ? | ? | – | –
Cc1nc2c(-c3ccc(Cl)cc3)cnn2c(N)c1-c1ccc(F)cc1 | · | · | · | 0.79µM | ·
COc1ccccc1NC(=O)c1ccccc1-c1nc(-c2ccccc2OC)no1 | · | ? | 11.6µM | – | ·
CN(C)CCCN(C(=O)c1cc(-c2cccs2)nc2ccccc12)c1nc2ccc(F)cc2s1 | ? | 6.3µM | ? | – | ?
COc1ccc(/C(C)=N/NC(=O)c2cccc(S(=O)(=O)N3CCCC3)c2)c(O)c1 | 5.6µM | ? | ? | – | ?
O=S(=O)(c1ccc(Cl)c(NC(=S)N/N=C/c2c(F)cccc2F)c1)N1CCOCC1 | – | – | ? | ? | –
O=C(Nc1nc2ccc(F)cc2s1)C1CCN(S(=O)(=O)c2cc([N+](=O)[O-])ccc2Cl)CC1 | ? | ? | ? | 20µM | ?
Cn1nnnc1Sc1ncnc2scc(-c3cccc(Br)c3)c12 | · | · | · | – | ·
Cc1cccc(Nc2cc(C)c3c(O)cccc3n2)c1C | 14µM | ? | ? | – | ?
Cc1ccc(NC(=O)c2cc(S(=O)(=O)N3CCOCC3)c(Cl)cc2Cl)cc1 | ? | ? | · | 25µM | –
C[N+](C)(C)CCC(=O)c1cccc2ccccc12 | ? | · | 4.5µM | – | ?
SMILES | VACV mCherry inh | Lassa entry inh | Marburg entry inh | FMDV inh | Vaccinia Venus
Cc1cccc(OS(=O)(=O)NC(=O)OCC2CCCN3CCCCC23)c1 (stereo not given) | – | – | – | 32µM | –
Nc1nc(N)c2nc(CNc3ccc(C(=O)NC(CCC(=O)O)C(=O)O)cc3)cnc2n1 (stereo not given) | – | ? | 0.0224µM! | · | –
Cc1nc2ccc(Cl)cc2c(-c2ccccc2)c1C(=O)N(C)C | · | · | · | – | ·
O=[N+]([O-])/C(C(=C(Cl)Cl)N1CCOCC1)=C1\NCCO1 | 16µM | – | – | – | 10µM
Cc1ccc(C(=O)NC(C)c2ccc(F)cc2)cc1 (stereo not given) | – | – | – | – | –
N#CC1=C(N)OC2=C(CN(Cc3ccccc3)C/C2=C\c2cccnc2)C1c1cccnc1 (stereo not given) | · | – | – | ? | –
CC1O[C@@H](OC2CC[C@@]3(C=O)C4CC[C@]5(C)C(C6=CC(=O)OC6)CC[C@@]5(O)C4CC[C@]3(O)C2)C(O)C(O)C1O (stereo not given in full) | 25µM | · | · | – | 0.045µM
COc1ccc(-c2cc(C(=O)Nc3c(C)nn(Cc4ccc(Cl)cc4)c3C)no2)cc1 | · | – | 23µM | ? | ·
CCCNC(=O)OC[C@H]1O[C@H](CCO/N=C2\C[C@@H](O)[C@@H](O)[C@@H]3[C@@H]4C(=O)N(CC)C(=O)[C@@H]4CC[C@@H]23)C=C[C@@H]1Oc1ccc(OC)cc1 | · | · | – | · | ·
CCOC(=O)c1ccc(N=c2sc(C(=O)OC)cc(=O)n2CCCN2CCOCC2)cc1 | – | · | – | 16µM | –
C=CCOc1cccc(/C=C2\C(=O)N(Cc3ccc(C)cc3)C(C)=C2C(=O)OC)c1 | – | ? | ? | – | –
CCCC(c1nnnn1Cc1ccc(OC)cc1)N1CCN(c2ccccc2OC)CC1 (stereo not given) | · | ? | ? | 35µM | –
C#CCN(Cc1ccccc1)S(=O)(=O)C=C | ? | · | · | ? | 1.58µM!
COc1cc2cc(CN(CCc3cccc(C)c3)C(=S)NCCCN3CCOCC3)c(=O)[nH]c2cc1OC | – | ? | 10µM | – | ?
COc1ccc(-c2noc(Cn3c(=O)c4ccccc4n(CC(=O)Nc4cccc(OC)c4)c3=O)n2)cc1 | – | – | · | – | –
COc1ccccc1-c1ccnc(-n2ncc(C(=O)NCc3cccc(C)n3)c2C)n1 | – | · | · | – | –
Cn1c(=O)c2c(nc3n2CC(O)CN3c2ccc(O)cc2)n(C)c1=O (stereo not given) | – | – | – | – | –
Cc1ccccc1CSCC(=O)c1c(N)n(CC(C)C)c(=O)n(C)c1=O | · | – | ? | ? | –
O=[N+]([O-])c1ccccc1S(=O)(=O)NCc1ccccn1 | – | · | · | · | –
O=C(NCC1CCCO1)C(c1ccc(F)cc1)N(C(=O)Cn1nnc(-c2ccc(F)cc2)n1)c1cccc(O)c1 (stereo not given) | – | – | 10µM | – | –
Cc1ccc(C)c(N2CCN(C(=O)C3CCN(S(=O)(=O)c4cccc5nsnc45)CC3)CC2)c1 | – | ? | ? | 22.4µM | ?
O=C(Nc1ncc(Cc2ccccc2)s1)C1CCCO1 (stereo not given) | – | 15µM | ? | – | –
Cc1nc2ccccc2c(N)c1C(=O)/C=C/c1ccccc1 | 16µM | 10µM | ? | 18µM | ?
COc1cc(NC(=O)Cn2cc(S(=O)(=O)N3CCC(C)CC3)c3ccccc3c2=O)cc(OC)c1OC | – | – | 10µM | – | –
COc1cc(C(=O)O/N=C(\N)c2ccccn2)cc(OC)c1OC | · | · | · | – | ·
SMILES | VACV mCherry inh | Lassa entry inh | Marburg entry inh | FMDV inh | Vaccinia Venus
O=C(C[C@H]1C(=O)N(c2ccccc2)C[C@@H]1Cc1ccccc1)Nc1ccc(Br)cc1 | – | · | · | – | –
O=C(CCl)Nc1cccc2ncccc12 | 3.55µM | ? | ? | – | ?
CCOc1cc(/C=C2\C(=O)N(Cc3ccc(C)cc3)C(C)=C2C(=O)OC)ccc1O | · | ? | – | 35µM | –
CCOC(=O)[C@]12C[C@@H]3CCN(C(=O)N(C(C)=O)[C@@H]1c1ccccc1)[C@@H]32 | · | · | – | · | ·
C[C@@H]1C=C[C@](Cc2ccccc2)(C(=O)NCCc2c[nH]c3ccccc23)N1C(=O)c1ccccc1 | ? | 8.2µM | ? | – | –
COc1ccc(C2N=C(Nc3nc4ccccc4o3)NC3=C2C(=O)CC(C)(C)C3)cc1 (stereo not given) | – | · | · | · | ?
O=C(CCCl)Nc1cc(SCCO)cc([N+](=O)[O-])c1 | – | – | – | – | –
NC(Cc1ccc(N(CCCl)CCCl)cc1)C(=O)O (stereo not given) | – | 2.9µM | 5.8µM | – | –
CN(C)CCN(C(=O)C1=COCCO1)c1nc2ccc(F)cc2s1 | – | – | – | – | –
NS(=O)(=O)c1ccc(N2CCCC2=O)c([N+](=O)[O-])c1 | – | – | – | – | –
CCOC(=O)C1=C(c2ccccc2)NC(SCC(=O)Nc2ccc(C)cc2)=C(C#N)C1c1ccco1 (stereo not given) | – | – | ? | – | ?
Cc1cccc(C)c1NC(=O)CN(C)C(=O)c1ccc(-c2cccc(C(F)(F)F)c2)o1 | – | 5.6µM | ? | – | –
CCCCCCC[C@@H](C/C=C/CCC(=O)O)OC | – | · | · | – | –
